# From the supplement of paper PMC8728848
# The entries come from a sample that favours the strongest signals as a whole.
# B1: GST Gap3 (Streptococcus parasanguinis) (protein)
# chain: MTKQLISEIYWNEIRKGENYLYGSQIKFQEDLVNFYNPQLASGKPIVTFKSRTNYQGDRHSPDLPILIQGNRYLLEYQIDAVPANSFFLQLDFFNRQAEQIESIVLRNSGESFIFPKDTFTYTLTLMSAGCQSVTYQKFMIYDINDEEKKNHIVENRYLRELLPKDLDLVKNLIEYI
# Columns and labels:
# Test in all cases: glycan array binding signal (z-score within array); higher = stronger binding
# Settings in all cases: glycan notation: IUPAC condensed, linker removed
# [1] = target: Fuc(a1-2)Gal(b1-3)GlcNAc(b1-3)[Fuc(a1-3)[Gal(b1-4)]GlcNAc(b1-6)]Gal(b1-4)Glc
# Procedure, shortened: (§1)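 The Consortium for Functional Glycomics database supplied 3228 glycan arrays, of which those lacking an available protein sequence were dropped. The binding signal, a within-array Z-score, was averaged across arrays of the same protein sequence and across linkers. Negative scores can be read as non-binding.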
# [2] = target: Fuc(a1-2)Gal(b1-3)[Fuc(a1-4)]GlcNAc(b1-2)Man(a1-3)[Fuc(a1-2)Gal(b1-3)[Fuc(a1-4)]GlcNAc(b1-2)Man(a1-3)]Man(b1-4)GlcNAc(b1-4)GlcNAc
# Procedure, shortened: as §1
# [3] = target: Fuc(a1-2)Gal(b1-4)GlcNAc(b1-2)Man(a1-3)[Fuc(a1-2)Gal(b1-4)GlcNAc(b1-2)Man(a1-6)]Man(b1-4)GlcNAc(b1-4)GlcNAc
# Procedure, shortened: as §1
# [4] = target: Fuc(a1-2)Gal(b1-4)GlcNAc(b1-2)Man(a1-3)[Fuc(a1-2)Gal(b1-4)GlcNAc(b1-2)Man(a1-6)]Man(b1-4)GlcNAc(b1-4)[Fuc(a1-6)]GlcNAc
# Procedure, shortened: as §1
# [5] = target: Fuc(a1-2)Gal(b1-4)GlcNAc(b1-3)[Fuc(a1-3)[Gal(b1-4)]GlcNAc(b1-6)]Gal(b1-4)Glc
# Procedure, shortened: as §1
# [6] = target: Fuc(a1-2)Gal(b1-4)GlcNAc(b1-6)GalNAc
# Procedure, shortened: as §1
# [7] = target: Fuc(a1-2)Gal6S(b1-3)GlcNAc6S
# Procedure, shortened: as §1
# [8] = target: Fuc(a1-2)Gal6S(b1-4)GlcNAc
# Procedure, shortened: as §1
# [9] = target: Fuc(a1-2)[Gal(a1-3)]Gal(b1-3)GlcNAc(b1-6)GalNAc
# Procedure, shortened: as §1
# [10] = target: Fuc(a1-2)[Gal(a1-3)]Gal(b1-4)GlcNAc(b1-2)Man(a1-3)[Fuc(a1-2)[Gal(a1-3)]Gal(b1-4)GlcNAc(b1-2)Man(a1-6)]Man(b1-4)GlcNAc(b1-4)GlcNAc
# Procedure, shortened: as §1
# [11] = target: Fuc(a1-2)[GalNAc(a1-3)]Gal(b1-4)GlcNAc(b1-3)[Fuc(a1-2)[GalNAc(a1-3)]Gal(b1-4)GlcNAc(b1-6)]GalNAc
# Procedure, shortened: as §1
# [12] = target: Fuc(a1-3)[Gal(b1-4)]GlcNAc(b1-3)GalNAc
# Procedure, shortened: as §1
# [13] = target: Gal(b1-3)GlcNAc(b1-3)Gal(b1-4)GlcNAc(b1-3)Gal(b1-4)GlcNAc(b1-2)[Gal(b1-3)GlcNAc(b1-3)Gal(b1-4)GlcNAc(b1-3)Gal(b1-4)GlcNAc(b1-6)]Man(a1-6)[Gal(b1-3)GlcNAc(b1-3)Gal(b1-4)GlcNAc(b1-3)Gal(b1-4)GlcNAc(b1-2)Man(a1-3)]Man(b1-4)GlcNAc(b1-4)[Fuc(a1-6)]GlcNAc
# Procedure, shortened: as §1
# [14] = target: Gal(b1-3)GlcNAc(b1-3)Gal(b1-4)GlcNAc(b1-6)[Gal(b1-3)GlcNAc(b1-3)]Gal(b1-4)Glc
# Procedure, shortened: as §1
# [15] = target: Gal(b1-3)GlcNAc(b1-6)GalNAc
# Procedure, shortened: as §1
# [16] = target: Gal(b1-3)[Fuc(a1-4)]GlcNAc(b1-2)Man(a1-3)[Gal(b1-3)[Fuc(a1-4)]GlcNAc(b1-2)Man(a1-6)]Man(b1-4)GlcNAc(b1-4)GlcNAc
# Procedure, shortened: as §1
# [17] = target: Gal(b1-4)GlcNAc(b1-2)[Gal(b1-4)GlcNAc(b1-6)]Man(a1-6)[GlcNAc(b1-4)][Gal(b1-4)GlcNAc(b1-2)[Gal(b1-4)GlcNAc(b1-4)]Man(a1-3)]Man(b1-4)GlcNAc(b1-4)[Fuc(a1-6)]GlcNAc
# Procedure, shortened: as §1
# [18] = target: Gal(b1-4)GlcNAc(b1-3)Gal(b1-4)GlcNAc(b1-3)Gal(b1-4)GlcNAc(b1-3)Gal(b1-4)GlcNAc(b1-2)[Gal(b1-4)GlcNAc(b1-3)Gal(b1-4)GlcNAc(b1-3)Gal(b1-4)GlcNAc(b1-3)Gal(b1-4)GlcNAc(b1-6)]Man(a1-6)[Gal(b1-4)GlcNAc(b1-3)Gal(b1-4)GlcNAc(b1-3)Gal(b1-4)GlcNAc(b1-3)Gal(b1-4)GlcNAc(b1-2)Man(a1-3)]Man(b1-4)GlcNAc(b1-4)[Fuc(a1-6)]GlcNAc
# Procedure, shortened: as §1
# [19] = target: Gal(b1-4)GlcNAc(b1-3)Gal(b1-4)[Fuc(a1-3)GlcNAc(b1-6)]Gal(b1-4)Glc
# Procedure, shortened: as §1
# [20] = target: Gal(b1-4)GlcNAc(b1-6)Gal(b1-4)GlcNAc(b1-6)GalNAc
# Procedure, shortened: as §1
# [21] = target: Gal3S(b1-4)[Fuc(a1-3)]Glc6S
# Procedure, shortened: as §1
# [22] = target: Gal3S(b1-4)[Fuc(a1-3)]GlcNAc
# Procedure, shortened: as §1
# GalNAc(b1-4)GlcNAc = target: GalNAc(b1-4)GlcNAc
# Procedure, shortened: as §1
# GalNAc4S6S(b1-4)GlcNAc = target: GalNAc4S6S(b1-4)GlcNAc
# Procedure, shortened: as §1
# Glc(a1-4)Glc = target: Glc(a1-4)Glc
# Procedure, shortened: as §1
# Glc(a1-6)Glc(a1-6)Glc = target: Glc(a1-6)Glc(a1-6)Glc
# Procedure, shortened: as §1
# Glc(b1-4)Glc = target: Glc(b1-4)Glc
# Procedure, shortened: as §1
# [23] = target: GlcNAc(a1-3)Gal(b1-4)GlcNAc
# Procedure, shortened: as §1
# [24] = target: GlcNAc(a1-4)Gal(b1-4)GlcNAc(b1-3)Gal(b1-4)[Fuc(a1-3)]GlcNAc(b1-3)Gal(b1-4)[Fuc(a1-3)]GlcNAc
# Procedure, shortened: as §1
# [25] = target: GlcNAc(a1-6)Gal(b1-4)GlcNAc
# Procedure, shortened: as §1
# [26] = target: GlcNAc(b1-3)Gal(b1-4)GlcNAc(b1-2)[GlcNAc(b1-3)Gal(b1-4)GlcNAc(b1-6)]Man(a1-6)[GlcNAc(b1-3)Gal(b1-4)GlcNAc(b1-2)Man(a1-3)]Man(b1-4)GlcNAc(b1-4)GlcNAc
# Procedure, shortened: as §1
# [27] = target: GlcNAc(b1-3)Gal(b1-4)GlcNAc(b1-3)Gal(b1-4)GlcNAc(b1-2)Man(a1-3)[GlcNAc(b1-3)Gal(b1-4)GlcNAc(b1-3)Gal(b1-4)GlcNAc(b1-2)Man(a1-6)]Man(b1-4)GlcNAc(b1-4)[Fuc(a1-6)]GlcNAc
# Procedure, shortened: as §1
# [28] = target: GlcNAc(b1-3)Gal(b1-4)GlcNAc(b1-3)[GlcNAc(b1-3)Gal(b1-4)GlcNAc(b1-3)]GalNAc
# Procedure, shortened: as §1
# [29] = target: GlcNAc6S(b1-3)Gal(b1-4)GlcNAc
# Procedure, shortened: as §1
# Man(a1-2)Man(a1-3)Man = target: Man(a1-2)Man(a1-3)Man
# Procedure, shortened: as §1
# [30] = target: Man(a1-2)Man(a1-6)[Man(a1-3)]Man(a1-6)[Man(a1-2)Man(a1-2)Man(a1-3)]Man
# Procedure, shortened: as §1
# [31] = target: Man(a1-3)[Man(a1-6)]Man(a1-6)[Man(a1-3)]Man
# Procedure, shortened: as §1
# MurNAc(b1-4)GlcNAc = target: MurNAc(b1-4)GlcNAc
# Procedure, shortened: as §1
# [32] = target: Neu5Ac(a2-3)Gal(b1-3)GalNAc(b1-3)Gal(b1-4)GlcNAc
# Procedure, shortened: as §1
# [33] = target: Neu5Ac(a2-3)Gal(b1-3)GlcNAc(b1-2)Man(a1-3)[Neu5Ac(a2-3)Gal(b1-3)GlcNAc(b1-2)Man(a1-6)]Man(b1-4)GlcNAc(b1-4)GlcNAc
# Procedure, shortened: as §1
# [34] = target: Neu5Ac(a2-3)Gal(b1-3)[GlcNAc(b1-6)]GalNAc
# Procedure, shortened: as §1
# [35] = target: Neu5Ac(a2-3)Gal(b1-4)GlcNAc(b1-2)Man(a1-3)[GlcNAc(b1-4)][Neu5Ac(a2-3)Gal(b1-4)GlcNAc(b1-2)Man(a1-6)]Man(b1-4)GlcNAc(b1-4)GlcNAc
# Procedure, shortened: as §1
# [36] = target: Neu5Ac(a2-3)Gal(b1-4)GlcNAc(b1-2)Man(a1-3)[Neu5Ac(a2-3)Gal(b1-4)GlcNAc(b1-2)Man(a1-6)]Man(b1-4)GlcNAc(b1-4)[Fuc(a1-6)]GlcNAc
# Procedure, shortened: as §1
# [37] = target: Neu5Ac(a2-3)Gal(b1-4)GlcNAc(b1-3)[Neu5Ac(a2-3)Gal(b1-4)GlcNAc(b1-6)]GalNAc
# Procedure, shortened: as §1
# [38] = target: Neu5Ac(a2-3)Gal(b1-4)GlcNAc(b1-6)[Gal(b1-3)]GalNAc
# Procedure, shortened: as §1
# [39] = target: Neu5Ac(a2-3)Gal(b1-4)[Fuc(a1-3)]GlcNAc(b1-3)Gal
# Procedure, shortened: as §1
# [40] = target: Neu5Ac(a2-3)Gal(b1-4)[Fuc(a1-3)]GlcNAc(b1-6)[Neu5Ac(a2-3)Gal(b1-3)]GalNAc
# Procedure, shortened: as §1
# [41] = target: Neu5Ac(a2-3)Gal6S(b1-4)[Fuc(a1-3)]GlcNAc
# Procedure, shortened: as §1
# Neu5Ac(a2-3)GalNAc = target: Neu5Ac(a2-3)GalNAc
# Procedure, shortened: as §1
# [42] = target: Neu5Ac(a2-6)Gal(b1-4)GlcNAc(b1-2)Man(a1-6)[GlcNAc(b1-2)Man(a1-3)]Man(b1-4)GlcNAc(b1-4)GlcNAc
# Procedure, shortened: as §1
# [43] = target: Neu5Ac(a2-6)GlcNAc(b1-4)GlcNAc
# Procedure, shortened: as §1
# [44] = target: Neu5Ac(a2-8)Neu5Ac(a2-8)Neu5Ac
# Procedure, shortened: as §1
# [45] = target: Neu5Gc(a2-3)Gal(b1-4)GlcNAc
# Procedure, shortened: as §1
binder,measurement,setting,value
B1,glycan array binding signal (z-score),[1],-0.027
same,glycan array binding signal (z-score),[2],2.3
same,glycan array binding signal (z-score),[3],3.16
same,glycan array binding signal (z-score),[4],-0.105
same,glycan array binding signal (z-score),[5],-0.573
same,glycan array binding signal (z-score),[6],-0.108
same,glycan array binding signal (z-score),[7],2.06
same,glycan array binding signal (z-score),[8],-0.073
same,glycan array binding signal (z-score),[9],-0.112
same,glycan array binding signal (z-score),[10],0.383
same,glycan array binding signal (z-score),[11],-0.377
same,glycan array binding signal (z-score),[12],0.287
same,glycan array binding signal (z-score),[13],4.03
same,glycan array binding signal (z-score),[14],0.052
same,glycan array binding signal (z-score),[15],0.002
same,glycan array binding signal (z-score),[16],3.61
same,glycan array binding signal (z-score),[17],0.228
same,glycan array binding signal (z-score),[18],2.32
same,glycan array binding signal (z-score),[19],-0.093
same,glycan array binding signal (z-score),[20],-0.125
same,glycan array binding signal (z-score),[21],1.61
same,glycan array binding signal (z-score),[22],-0.723
same,glycan array binding signal (z-score),GalNAc(b1-4)GlcNAc,0.123
same,glycan array binding signal (z-score),GalNAc4S6S(b1-4)GlcNAc,-0.267
same,glycan array binding signal (z-score),Glc(a1-4)Glc,3.14
same,glycan array binding signal (z-score),Glc(a1-6)Glc(a1-6)Glc,0.005
same,glycan array binding signal (z-score),Glc(b1-4)Glc,-0.381
same,glycan array binding signal (z-score),[23],-0.406
same,glycan array binding signal (z-score),[24],2.24
same,glycan array binding signal (z-score),[25],0.544
same,glycan array binding signal (z-score),[26],3.45
same,glycan array binding signal (z-score),[27],0.269
same,glycan array binding signal (z-score),[28],-0.518
same,glycan array binding signal (z-score),[29],-0.145
same,glycan array binding signal (z-score),Man(a1-2)Man(a1-3)Man,-0.273
same,glycan array binding signal (z-score),[30],-0.335
same,glycan array binding signal (z-score),[31],-0.516
same,glycan array binding signal (z-score),MurNAc(b1-4)GlcNAc,-0.582
same,glycan array binding signal (z-score),[32],-0.123
same,glycan array binding signal (z-score),[33],-0.211
same,glycan array binding signal (z-score),[34],-0.638
same,glycan array binding signal (z-score),[35],-0.195
same,glycan array binding signal (z-score),[36],2.2
same,glycan array binding signal (z-score),[37],-0.511
same,glycan array binding signal (z-score),[38],-0.323
same,glycan array binding signal (z-score),[39],-0.462
same,glycan array binding signal (z-score),[40],3.62
same,glycan array binding signal (z-score),[41],0.06
same,glycan array binding signal (z-score),Neu5Ac(a2-3)GalNAc,-0.101
same,glycan array binding signal (z-score),[42],-0.269
same,glycan array binding signal (z-score),[43],-0.465
same,glycan array binding signal (z-score),[44],0.585
same,glycan array binding signal (z-score),[45],-0.209
